# Experimental data from PubChem BioAssay (NCATS).
# Records with an inconclusive call do not appear. A call without a number means that no potency is given here. Unmarked numbers belong to inactive results. The source made the active and inactive calls. Calls come from the whole dose curve; as a rule, active = well fitted inhibition curve with a large enough effect; inconclusive = small, poorly fitted or top-dose-only effect; inactive = no such curve, though single readings can be large or run the other way. Where a SMILES comes first, the peptide text is derived from it. [ ]: non-standard residue; d: D form. 2Abz = Nc1ccccc1C(=O)O
# Legend:
# [1] = test system: Zika virus NS2B-NS3 protease (unlinked complex); experiment: Primary screen GU Rhodamine qHTS for Zika virus inhibitors: Unlinked NS2B-NS3 protease assay (AID 1347159); note: nearly all actives have a fitted effect of over 60% in size
# How it was run: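 Noncovalent NS2B hydrophilic domain–NS3 protease domain complex (25 nM) preincubated 15 min at room temperature with compounds (up to 114 microM) in 10 mM Tris-HCl pH 8.0, 0.01% Tween 20; 1.5 microM Rhodamine110 substrate added, fluorescence change over 15 min fitted to Hill equation.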
# [2] = test system: Zika virus NS2B-NS3 protease (linked construct); experiment: Primary screen NINDS Rhodamine qHTS for Zika virus inhibitors (AID 1347160); note: nearly all actives have a fitted effect of over 55% in size
# How it was run: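 Purified linked NS2B-NS3 protease (NS2B hydrophilic domain joined to NS3 protease by flexible linker), 25 nM in 10 mM Tris-HCl pH 8.0, 0.01% Tween 20. Compounds titrated, 15 min preincubation at room temperature; 1.5 microM Rhodamine110 substrate, FITC fluorescence change over 15 min.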
# Potency is the fitted concentration of half-maximal effect.
smiles,measurement,setting,value
COc1ccc2c(c1O)OC[C@H]1c3ccc(O)cc3O[C@@H]21,Potency,[1],inactive
same,Potency,[2],inactive
C=CC1C(O[C@@H]2O[C@H](CO)[C@@H](O)[C@H](O)[C@H]2O)OC=C(C(=O)OC)C1CC(=O)O (stereo partly drawn),Potency,[1],inactive
same,Potency,[2],inactive
CCC[C@@H]1C[C@@H](C(=O)N[C@@H]([C@H]2O[C@H](SC)[C@H](OP(=O)(O)O)[C@@H](O)[C@H]2O)[C@H](C)Cl)N(C)C1,Potency,[1],inactive
same,Potency,[2],inactive
C[C@@H]1C[C@H](O[C@@H]2O[C@H](CO[C@@H]3OC[C@](O)(CO)[C@H]3O)[C@@H](O)[C@H](O)[C@H]2O)CC(C)(C)[C@H]1/C=C/[C@@H](C)O,Potency,[1],inactive
same,Potency,[2],inactive
CC(C)CNC(=O)/C=C/CCCCc1ccc2c(c1)OCO2,Potency,[1],inactive
same,Potency,[2],inactive
COc1cc(C(=O)OC[C@H]2O[C@H](O[C@@]3(CO)O[C@@H](CO)[C@H](O)[C@H]3O)[C@H](O)[C@@H](O)[C@@H]2O)ccc1O,Potency,[1],inactive
same,Potency,[2],inactive
O=C(CCCCc1ccc2ccccc2c1)C(F)(F)F,Potency,[1],inactive
same,Potency,[2],inactive
O=C(NCC(=O)N1CC[C@H](NC2CCC(O)(c3ccc(-c4ncccn4)cn3)CC2)C1)c1cccc(C(F)(F)F)c1 (stereo partly drawn),Potency,[1],inactive
same,Potency,[2],inactive
C=C1C2(CCC(=O)OC2(C)C)CC(OC(=O)/C(C)=C/C)C2(C)C13OC14C(=O)OC(C)(C(=O)C12C(=O)OC4C)C3OC(C)=O (stereo not drawn),Potency,[1],inactive
same,Potency,[2],inactive
CC(NCc1ccc(OCc2cccc(F)c2)cc1)C(N)=O (stereo not drawn),Potency,[1],inactive
same,Potency,[2],inactive
CC(=O)NC(CCC(=O)O)C(=O)NCCc1ccc(O)cc1 (stereo not drawn),Potency,[1],inactive
same,Potency,[2],inactive
C[C@@H]1O[C@@H](O[C@@H]2[C@@H](O)[C@H](O[C@@H]3[C@@H](O)[C@@H](O)[C@H](O[C@H]4[C@H](OC(=O)[C@]56CCC(C)(C)C[C@H]5C5=CCC7[C@@]8(C)C[C@H](O)[C@H](O[C@@H]9O[C@H](C(=O)O)[C@@H](O)[C@H](O)[C@H]9O)[C@@](C)(CO)C8[C@H](O)C[C@@]7(C)[C@]5(C)CC6)OC[C@H](O)[C@@H]4O)O[C@H]3C)OC[C@H]2O)[C@H](O)[C@H](O)[C@H]1O (stereo partly drawn),"activity change, negative = inhibition",[1],20.7% [at 19.1 µM]
same,outcome,[2],inactive [at 10.7 µM]
C[C@H](NCc1ccc(OCc2ccccc2F)cc1)C(N)=O,Potency,[1],inactive
same,Potency,[2],inactive
NS(=O)(=O)OC[C@@H]1C[C@@H](n2ccc3c(N[C@H]4CCc5ccccc54)ncnc32)C[C@@H]1O,Potency,[1],inactive
same,Potency,[2],inactive
CC1(C)CC[C@]2(C(=O)O)CC[C@]3(C)C(=CCC4[C@@]5(C)C[C@@H](O)[C@H](O)C(C)(C)C5CC[C@]43C)[C@@H]2[C@@H]1O (stereo partly drawn),Potency,[1],inactive
same,Potency,[2],inactive
COc1cc(C2OCC3C(c4ccc(OC5OC(CO)C(O)C(O)C5O)c(OC)c4)OCC23)ccc1O (stereo not drawn),Potency,[1],inactive
same,Potency,[2],inactive
CNC(=O)COC(=O)NCCC1CCN(c2cccc(C)n2)CC1,Potency,[1],inactive
same,Potency,[2],inactive
Cc1onc(-c2ccccc2)c1C(=O)N[C@@H]1C(=O)N2[C@@H]1SC(C)(C)[C@@H]2C(=O)O,Potency,[1],inactive
same,Potency,[2],inactive
Cn1c(=O)c2nc(/C=C/c3cccc(Cl)c3)n(C)c2n(C)c1=O,Potency,[1],inactive
same,Potency,[2],inactive
NC(Cc1c[nH]c2ccccc12)C(=O)NC(CCC(=O)O)C(=O)O (stereo not drawn),Potency,[1],inactive
same,Potency,[2],inactive
CC1CCC2C(C)(C)C(O)CCC2(C)C12Cc1c(O)cc3c(c1O2)CN(C(CCC(N)=O)C(=O)O)C3=O (stereo not drawn),Potency,[1],inactive
same,Potency,[2],inactive
COc1ccc(C(OC2OC(CO)C(O)C(O)C2O)C(C)O)cc1 (stereo not drawn),Potency,[1],inactive
same,Potency,[2],inactive
C[C@@H]1O[C@@H](O[C@H]2[C@H](O[C@H]3CC[C@@]4(C)C(CC[C@]5(C)C4CC=C4C6CC(C)(C)CC[C@]6(C(=O)O[C@@H]6O[C@H](CO[C@@H]7O[C@H](CO)[C@@H](O[C@@H]8O[C@@H](C)[C@H](O)[C@@H](O)[C@H]8O)[C@H](O)[C@H]7O)[C@@H](O)[C@H](O)[C@H]6O)CC[C@]45C)[C@]3(C)CO)OC[C@H](O)[C@@H]2O)[C@H](O)[C@H](O)[C@H]1O (stereo partly drawn),"activity change, negative = inhibition",[1],20.6% [at 19.1 µM]
same,"activity change, negative = inhibition",[2],37.8% [at 10.7 µM]
C(#Cc1cccc(CN2CCOCC2)c1)CCN1CCCCC1,Potency,[1],inactive
same,Potency,[2],inactive
N[C@@H](CC(=O)N1CCn2c(nnc2C(F)(F)F)C1)Cc1[nH]nc2c(F)c(F)ccc12,Potency,[1],inactive
same,Potency,[2],inactive
CNC(=O)c1ccc2cc([C@@]3(O)CCn4cncc43)ccc2c1,Potency,[1],inactive
same,Potency,[2],inactive
CC(C)Nc1cc(-c2c[nH]c(C(=O)N[C@H](CO)c3cccc(Cl)c3)c2)c(Cl)cn1,Potency,[1],44.7 µM (active)
same,Potency,[2],inactive
Cc1[nH]cnc1C1CCN(c2nc3cccc4c3n2CCC4=O)CC1,Potency,[1],inactive
same,Potency,[2],inactive
C=C(C(=O)OC)C1CCC2(C)C(O[C@@H]3O[C@H](CO)[C@@H](O)[C@H](O)[C@H]3O)CC(=O)C(C)C2C1O (stereo partly drawn),Potency,[1],inactive
same,Potency,[2],inactive
COC1C2=C(COC2=O)C2(C)CCCC(C)(CO)C2C1OC(=O)c1ccccc1 (stereo not drawn),Potency,[1],inactive
same,Potency,[2],inactive
CC1CCC2(C(=O)OC3OC(COC4OC(CO)C(O)C(O)C4O)C(O)C(O)C3O)CCC3(C)C(=CCC4C5(C)CCC(O)C(C)(C(=O)O)C5CCC43C)C2C1(C)O (stereo not drawn),Potency,[1],inactive
same,Potency,[2],inactive
C/C=C/C=C/C=C/C(=O)O[C@@H]1[C@@H](OC)C2=C(C(=O)N(C(C)C(=O)O)C2)[C@@]2(C)CCCC(C)(C)[C@H]12 (stereo partly drawn),Potency,[1],7.94 µM (active)
same,Potency,[2],11.2 µM (active)
CC1CCC2(NC1)OC1C(=O)C3C4CCC5CC(O[C@@H]6O[C@H](CO)[C@@H](O)[C@H](O)[C@H]6O[C@@H]6O[C@@H](C)[C@H](O)[C@@H](O)[C@H]6O)CCC5(C)C4CCC3(C)C1C2C (stereo partly drawn),Potency,[1],inactive
same,Potency,[2],inactive
COc1ccc([C@H]2Cc3cccc(O)c3C(=O)O2)cc1,Potency,[1],inactive
same,Potency,[2],inactive
CC12CCC3c4ccc(O)cc4CCC3C1CCC2OC1OC(C(=O)O)C(O)C(O)C1O (stereo not drawn),Potency,[1],inactive
same,Potency,[2],inactive
C=C1C(=O)OC2/C=C(\C)CC/C=C(\C(=O)O)CC/C=C(\C)CCC12 (stereo not drawn),Potency,[1],inactive
same,Potency,[2],inactive
CC1(C)CC2C3=CCC4C5(C)CCC(OC6OC(C(=O)O)C(O)C(O)C6OC6OC(CO)C(O)C(O)C6OC6OC(CO)C(O)C(O)C6O)C(C)(CO)C5CCC4(C)C3(C)CCC2(C)C(OC2OCC(O)C(OC3OC(CO)C(O)C(O)C3O)C2O)C1O (stereo not drawn),"activity change, negative = inhibition",[1],8.97% [at 19.1 µM]
same,"activity change, negative = inhibition",[2],-17% [at 10.7 µM]
C[C@H]1C[C@H]2[C@@H]3CCC4=CC(=O)C=C[C@]4(C)[C@@]3(F)[C@@H](O)C[C@]2(C)[C@@]1(O)C(=O)COP(=O)(O)O,Potency,[1],inactive
same,Potency,[2],inactive
O=C(OCC12OC1C=CC(OC(=O)c1ccccc1)C2O)c1ccccc1 (stereo not drawn),Potency,[1],inactive
same,Potency,[2],inactive
C=C1C[C@]23C[C@H]1CC[C@H]2[C@]1(C)CCC[C@@]2(CO)C(=O)O[C@H]([C@H]21)[C@@H]3O,Potency,[1],inactive
same,Potency,[2],inactive
CC(=O)O[C@H]1[C@H](Oc2ccccc2COC(=O)C2(O)C=CCCC2=O)O[C@H](CO)[C@@H](O)[C@@H]1O (stereo partly drawn),Potency,[1],inactive
same,Potency,[2],inactive
C/C=C(\C)C(=O)O[C@@H](C)[C@H]1CC[C@]2(O)C3CCC4C[C@@H](OC5CC(OC)C(OC6CC(OC)C(OC7CC(OC)C(OC8OC(C)C(OC9OC(CO)C(O)C(O)C9O)C(OC)C8O)C(C)O7)C(C)O6)C(C)O5)CC[C@]4(C)C3[C@H](O)[C@@H](O)[C@]12C (stereo partly drawn),"activity change, negative = inhibition",[1],-1.05% [at 19.1 µM]
same,"activity change, negative = inhibition",[2],6.1% [at 10.7 µM]
C=CCc1ccc(O[C@@H]2O[C@H](CO[C@@H]3O[C@H](CO)[C@@H](O)[C@H](O)[C@H]3O)[C@@H](O)[C@H](O)[C@H]2O)c(O)c1,Potency,[1],inactive
same,Potency,[2],inactive
CC1OC(O[C@H]2[C@@H](O)C[C@@]3(C)C([C@H](O)C[C@]4(C)C3CC=C3C5CC(C)(C)CC[C@]5(C(=O)OC5OC(CO)C(O)C(O)C5OC5OCC(OC6OCC(OC7OCC(O)C(O)C7O)C(O)C6O)C(OC6OCC(O)(CO)C6O)C5O)CC[C@]34C)[C@]2(C)CO)C(O)C(O)C1O (stereo partly drawn),"activity change, negative = inhibition",[1],27.1% [at 19.1 µM]
same,"activity change, negative = inhibition",[2],-1.39% [at 10.7 µM]
O=C(O)CCc1cc2ccoc2cc1O[C@@H]1O[C@H](CO[C@@H]2OC[C@](O)(CO)[C@H]2O)[C@@H](O)[C@H](O)[C@H]1O,Potency,[1],inactive
same,Potency,[2],inactive
C[C@H]1CN(C[C@H](Cc2ccccc2)C(=O)NCC(=O)O)CC[C@@]1(C)c1cccc(O)c1,Potency,[1],inactive
same,Potency,[2],inactive
C=CC1(C)CC2=CCC3C(C)(C(=O)O)CCCC3(C)C2CC1OC(C)=O (stereo not drawn),Potency,[1],inactive
same,Potency,[2],inactive
CC1=C2CC3OC3(C)CCC3OC3(C)CC2OC1=O (stereo not drawn),Potency,[1],inactive
same,Potency,[2],inactive
OC[C@H]1O[C@@H](OCCc2ccc(O)cc2)[C@H](O)[C@@H](O)[C@@H]1O,Potency,[1],inactive
same,Potency,[2],inactive
Cc1nc2c(-c3cnc(N)nc3)nc(N3CCOCC3)nc2n1C(C)C,Potency,[1],inactive
same,Potency,[2],inactive
C[C@@H]1O[C@@H](O[C@H]2[C@H](OC(=O)[C@]34CCC(C)(C)C[C@H]3C3=CCC5[C@@]6(C)CC[C@H](O[C@@H]7O[C@H](CO[C@@H]8OC[C@H](O)[C@H](O)[C@H]8O)[C@@H](O)[C@H](O)[C@H]7O)C(C)(C)C6CC[C@@]5(C)[C@]3(C)C[C@H]4O)OC[C@@H](O)[C@@H]2O)[C@H](O)[C@H](O)[C@H]1O[C@@H]1OC[C@H](O)[C@H](O[C@@H]2OC[C@@H](O)[C@H](O)[C@H]2O)[C@H]1O (stereo partly drawn),"activity change, negative = inhibition",[1],-11.8% [at 19.1 µM]
same,"activity change, negative = inhibition",[2],-14.5% [at 10.7 µM]
CC1=CC(=O)CC(C)(C)C1(O)CCC(C)O (stereo not drawn),Potency,[1],inactive
same,Potency,[2],inactive
COc1cc(/C=C/C(=O)OC2[C@H](O)CC(O)(C(=O)O)C[C@H]2O)ccc1O (stereo partly drawn),Potency,[1],inactive
same,Potency,[2],inactive
CCC(C)C1NC(=O)C2CCCN2C(=O)C(C(C)C)NC(=O)c2ccccc2NC(=O)C(Cc2ccc(O)cc2)NC(=O)C(C)NC(=O)C(C(C)O)NC1=O (stereo not drawn) (cyclo([2Abz]VPITAY); configuration not given here),Potency,[1],inactive
same,Potency,[2],inactive
